# Compound activity: PubChem, National Center for Advancing Translational Sciences (NCATS)
# BAZ2B inh: qHTS Assay for Inhibitors of BAZ2B | Bromodomain adjacent to zinc finger domain protein 2B (Homo sapiens), Q9UIF8 | AlphaScreen BAZ2B-H3K14Ac peptide displacement | Potency, µM (highest dose often 114 µM), usual class: inhibitors | 360,000 tested, 4.4% active; note: nearly all actives have a fitted effect of over 60% in size
#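 BAZ2B (50 nM) with biotin-H3(5-23)K14Ac peptide (50 nM) in PBS pH 7.4, 0.01% Tween-20, preformed 30 min, then compound 30 min at room temperature; top concentration 110uM. AlphaScreen streptavidin donor/nickel chelate acceptor beads (10 ug/mL final), 20 min dark, signal read.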
# JMJD2A Tudor: qHTS Assay for Inhibitors of JMJD2A-Tudor Domain. Lysine-specific demethylase 4A (Homo sapiens), O75164. AlphaScreen JMJD2A-Tudor / H3K4me3 peptide binding. Potency, µM (highest dose often 114 µM), actives largely listed as inhibitors. 390,000 tested, 4.4% active; note: nearly all actives have a fitted effect of over 50% in size
# PI5P4Ka inh: qHTS for Inhibitors of phosphatidylinositol 5-phosphate 4-kinase (PI5P4K). PI5P4Kalpha enzyme, ADP-Glo luminescence, 60 min; hits give low values. Phosphatidylinositol 5-phosphate 4-kinase type-2 alpha (Homo sapiens), P48426. max response, %. 330,000 tested, 1.2% active; active = max response of -50% or lower; inconclusive = between -30% and -50%; inactive = -30% or higher; note: value at the top dose of about 77 µM
#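 Single end-point luminescence (ADP-Glo) quantified ADP from PI5P4Kalpha turnover; ATP 5 microM final, 1 h at RT, 0.1% CHAPS and 0.28 mM EGTA in HEPES pH 7.4.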
# KAT2A inh: qHTS Assay for Inhibitors of GCN5L2; Histone acetyltransferase KAT2A (Homo sapiens), Q92830; GCN5L2 HAT assay, ThioGlo1 CoA-SH fluorescence; Potency, µM (highest dose often 58.9 µM), most hits filed as inhibitors; 390,000 tested, 0.21% active; AID 504327, 2011
# Target sequence (Q92830 whole entry, looked up): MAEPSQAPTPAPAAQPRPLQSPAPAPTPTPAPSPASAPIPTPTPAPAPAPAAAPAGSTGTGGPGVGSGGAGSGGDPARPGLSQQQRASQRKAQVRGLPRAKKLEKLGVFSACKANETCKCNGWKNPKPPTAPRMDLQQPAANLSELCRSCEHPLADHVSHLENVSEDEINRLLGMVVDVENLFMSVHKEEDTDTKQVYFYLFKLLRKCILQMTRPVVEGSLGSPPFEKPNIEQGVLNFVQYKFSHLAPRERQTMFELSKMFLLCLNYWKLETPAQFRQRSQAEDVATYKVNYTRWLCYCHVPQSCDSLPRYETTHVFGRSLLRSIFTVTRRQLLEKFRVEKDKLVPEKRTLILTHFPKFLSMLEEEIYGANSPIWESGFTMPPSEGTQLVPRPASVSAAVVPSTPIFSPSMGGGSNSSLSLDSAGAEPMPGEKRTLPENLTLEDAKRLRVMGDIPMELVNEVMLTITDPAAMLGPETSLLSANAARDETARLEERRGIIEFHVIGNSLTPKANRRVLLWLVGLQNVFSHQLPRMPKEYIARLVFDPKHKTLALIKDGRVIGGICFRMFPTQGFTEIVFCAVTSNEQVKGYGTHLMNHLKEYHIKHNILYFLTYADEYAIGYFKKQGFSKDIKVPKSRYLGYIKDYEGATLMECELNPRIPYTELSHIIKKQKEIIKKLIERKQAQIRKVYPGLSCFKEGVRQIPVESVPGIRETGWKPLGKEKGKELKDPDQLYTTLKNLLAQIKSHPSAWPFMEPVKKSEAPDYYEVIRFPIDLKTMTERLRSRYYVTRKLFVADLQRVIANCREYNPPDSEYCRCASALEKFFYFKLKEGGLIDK
#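 Free CoA generated was detected with ThioGlo1 (50uM) fluorescence at Ex340nm/Em540nm, read immediately and after 20 min at room temperature. Enzyme, 20 nM in HEPES pH 7.5 buffer, saw compounds 15 min before adding 75uM H3(1-25) peptide and 70uM acetyl-CoA.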
# PLK1 PBD inh: qHTS for Inhibitors of PLK1-PDB (polo-like kinase 1 - polo-box domain): Primary Screen | Plk1 PBD binding of FITC phosphopeptide, fluorescence polarization | Potency, µM, actives largely listed as inhibitors | 360,000 tested, 2.8% active; note: series mostly up to about 57 µM; nearly all actives have a fitted effect of over 65% in size
# HP1b chromo inh: HTS for Inhibitors of HP1-beta Chromodomain Interactions with Methylated Histone Tails; 390,000 tested, 0.56% active; AlphaScreen HP1-beta / biotin-H3K9me3 peptide binding; Chromobox protein homolog 1 (Homo sapiens), P83916; Potency, µM (titrated, usually from 114 µM), hits mostly inhibitors; note: nearly all actives have a fitted effect of over 70% in size
#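 AlphaScreen: HP1-beta (50 nM) preformed 30 min with biotin-H3(1-18)K9me3 peptide (50 nM) in PBS pH 7.4, 0.01% Tween-20. Compound added for 30 min at RT, then streptavidin donor/nickel chelate acceptor beads (10 ug/mL) for 30 min.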
# A number is an active result; – = inactive; ? = inconclusive; · = not tested or not shown; [ ] = dose if it differs, or a comment. Only some compounds are listed: those with a hit (about 7% of all), similar ones and a draw of the others. Unless noted, calls come from the whole dose curve; as a rule, active = well fitted curve in the direction sought with a large enough effect; inconclusive = small, poorly fitted or top-dose-only effect, or another doubt; inactive = no such curve, though single readings can be large; an effect the other way counts as inactive or inconclusive.
SMILES,BAZ2B inh,JMJD2A Tudor,PI5P4Ka inh,KAT2A inh,PLK1 PBD inh,HP1b chromo inh
Cc1ccc(NC(=O)c2oc3ccc4c(c3c2C)C(=O)CC(C)(C)O4)c(C)c1,–,–,·,–,·,–
CN1CCN(C(=S)NC(=O)c2cccc(S(=O)(=O)N(C)C)c2)CC1,–,–,–,–,–,–
O=C(NNS(=O)(=O)c1ccccc1[N+](=O)[O-])c1ccc(O)cc1,50µM,5.6µM,–,–,24µM,?
CCOC(=O)c1sc(=NC(=O)c2ccc(C)cc2)n(C)c1C,–,–,–,–,–,–
O=C1CC(c2ccc3ccccc3c2)NN1 (stereo not drawn),–,–,–,–,–,–
COC(=O)C1=C(C)N(Cc2ccccc2)C(=NCCc2c[nH]c3ccccc23)N[C@H]1c1ccccc1,56µM,?,–,–,–,–
CCOc1ccc(NC(=O)c2c(NCc3cccs3)sc3c2CCCCC3)cc1,?,?,·,–,·,–
Cc1cc(NC(=O)CCN2CCN(C)CC2)ccc1Br,–,89µM,–,–,–,–
O=C(c1ccccc1O)N(Cc1ccccc1)Cc1cccs1,·,–,·,·,·,·
COc1ccc(-n2c(=S)[nH]c3cc(C(=O)NCCCN4CCCC4=O)ccc3c2=O)cc1,–,–,–,–,–,–
O=c1[nH]c(=S)[nH]c2nc[nH]c12,·,?,·,·,·,–
COc1ccc(NS(=O)(=O)c2ccc(Oc3ncccn3)cc2)cc1,–,–,–,–,–,–
O=C(C(=O)N1CCC(Cc2ccccc2)CC1)c1ccccc1,·,·,–,·,–,·
O=C(O)CC(NS(=O)(=O)c1ccc(Br)s1)c1ccccc1 (stereo not drawn),–,–,·,–,·,–
O=C(Cc1cccs1)NCc1cccc(Cl)c1,–,89µM,–,–,–,–
OCCN(CCO)c1nc(N2CCCCC2)c2nc(N(CCO)CCO)nc(N3CCCCC3)c2n1,?,–,–,25µM,12µM,–
Cc1cc(C=C(C#N)C#N)c(C)n1-c1ccccc1,–,–,–,–,–,–
Cn1cc(C(=O)O)c(=O)c2cc(S(=O)(=O)N3CCCCC3)ccc21,–,89.1µM,·,–,·,–
Nc1ccc(-c2ncc(-c3ccccc3)o2)cc1,28µM,?,–,–,–,–
Nc1ccc(N2CCCCC2)c(S(=O)(=O)Nc2ccccc2Cl)c1,?,?,?,–,27µM,?
CCNS(=O)(=O)c1ccc(NC(=O)Cn2cc([N+](=O)[O-])cn2)cc1,–,–[11.4 µM],–,–,?,–
CCN(c1ccc(NC(=O)COC(=O)C2CCN(c3ccc(C(F)(F)F)cn3)CC2)cc1)C(C)C,·,10µM,–,·,–,?
COc1cc(CN2CCCC(C)C2)ccc1OCc1ccccc1 (stereo not drawn),–,–,–,–,–,–
CC1CCN(C(c2ccc(N(C)C)cc2)c2nnnn2Cc2ccc(F)cc2)CC1 (stereo not drawn),13µM,?,–,–,–,?
O=C(CN1CCOCC1)Nc1nc2ccc([N+](=O)[O-])cc2s1,–,10µM,–,–,–,–
COc1cc(C=NO)nc(-c2ccccn2)c1,·,14.1µM,–,·,–,–
FC(F)(F)c1cccc(N2CCN(Cc3ccoc3)CC2)c1,50.1µM,3.55µM,·,–,–,?
Cc1ccc(/C=N/NC(=O)c2nnn(-c3nonc3N)c2CSc2ccccc2)o1,–,–,–,–,–,–
